Source: the supplement of paper PMC3334620
In all, about 33,000 sequences were measured (“E-score (-0.5 to 0.5)”: median about -0.054, highest 2% from about 0.35 on). For the sample, the highest values were picked, then their nearest neighbours and some sequences at random.

biological target: T1, Stb5 (UniProt P38699); assay: PBM E-score (8-mer binding enrichment) (E-score (-0.5 to 0.5)); higher = stronger / more preferred TF binding; settings: protein concentration: 200 nM; construct: GST-full length
T1 sequence: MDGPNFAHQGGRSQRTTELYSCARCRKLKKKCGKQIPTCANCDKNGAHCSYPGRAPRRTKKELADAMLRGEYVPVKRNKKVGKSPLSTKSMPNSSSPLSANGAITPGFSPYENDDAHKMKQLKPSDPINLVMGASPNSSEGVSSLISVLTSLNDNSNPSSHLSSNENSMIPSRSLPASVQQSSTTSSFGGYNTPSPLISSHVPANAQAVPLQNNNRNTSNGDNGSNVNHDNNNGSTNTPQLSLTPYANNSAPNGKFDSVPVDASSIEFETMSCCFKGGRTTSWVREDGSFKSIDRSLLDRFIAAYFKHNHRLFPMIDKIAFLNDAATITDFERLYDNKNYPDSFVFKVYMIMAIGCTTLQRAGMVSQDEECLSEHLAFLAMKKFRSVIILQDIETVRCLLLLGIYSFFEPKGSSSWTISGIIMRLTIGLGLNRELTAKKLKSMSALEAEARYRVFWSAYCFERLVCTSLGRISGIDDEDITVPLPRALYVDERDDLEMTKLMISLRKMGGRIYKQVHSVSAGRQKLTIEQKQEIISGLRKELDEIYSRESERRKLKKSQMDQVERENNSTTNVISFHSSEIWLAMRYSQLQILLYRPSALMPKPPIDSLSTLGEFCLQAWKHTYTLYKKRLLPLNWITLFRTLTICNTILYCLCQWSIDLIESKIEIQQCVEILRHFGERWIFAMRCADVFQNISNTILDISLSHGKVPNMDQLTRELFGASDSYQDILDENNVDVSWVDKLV
Outline: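 For each ungapped eight-base word taken together with its reverse complement, the Universal PBM Analysis Suite assigned an E-score. Binding data came from GST-tagged yeast transcription factors, applied at about 100-200 nM, on universal all-10-mer Agilent arrays made double-stranded by primer extension. Fluorescent anti-GST marked bound protein, and scans were normalised with masliner.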

| Sequence | PBM E-score |
| --- | --- |
| CGGCCGAC | 0.205 |
| CGGACTCC | 0.231 |
| GGACGGAA | 0.133 |
| ATGAAAGG | 0.0036 |
| TGTCGGAA | 0.26 |
| AGCGGACC | 0.359 |
| CCGCCGGC | 0.421 |
| AATCCCAA | 0.0066 |
| AGAAAAGG | -0.103 |
| TATCCCGA | 0.18 |
| GGTCTTAA | 0.355 |
| ATATCGGA | 0.166 |
| AGCTCTCC | -0.325 |
| AACGGGGC | 0.294 |
| AACGGCGT | 0.348 |
| GGGTGCCA | -0.012 |
| AGCTACAG | -0.215 |
| CCATGGCA | -0.0516 |
| AATGACCG | 0.365 |
| CACGGTGA | 0.282 |
| AAGGATCT | -0.117 |
| AGTCTTAC | -0.185 |
| CGCGGTGA | 0.359 |
| ATCCGCCC | 0.218 |

| Sequence | PBM E-score |
| --- | --- |
| AGACCGGC | 0.313 |
| ATCGGCGG | 0.363 |
| ACCGTCGC | 0.332 |
| ACCGACGC | 0.306 |
| CCCGACGG | 0.437 |
| AAAAACCC | 0.226 |
| GGGGTGTA | 0.178 |
| ACCGACGA | 0.354 |
| AACCCCGT | 0.448 |
| TCCCGCCA | 0.205 |
| CTCCGAGA | 0.187 |
| AGCGGAGC | 0.31 |
| ACACCGGG | 0.417 |
| AGCCGGCC | 0.111 |
| GTCTCCGA | 0.23 |
| CAGCGGCA | 0.198 |
| CTGTCGGA | 0.349 |
| ATATACCC | 0.371 |
| AGGAGCAT | -0.255 |
| AGGTCGGC | 0.293 |
| ACTCCGCG | 0.357 |
| CAGCCGCC | 0.0327 |
| GCCCCGAA | 0.198 |
| ATTACCCG | 0.176 |

| Sequence | PBM E-score |
| --- | --- |
| CTCGGTGA | 0.244 |
| CTGCACTA | -0.0814 |
| ATAAGTCC | 0.443 |
| GGGCTTTA | 0.326 |
| AAAGAGAA | -0.00974 |
| CGAGTTTA | 0.179 |
| CATCGCCG | 0.264 |
| CCTGATCA | -0.0914 |
| GGTGTTAA | 0.447 |
| ACCGATGA | 0.264 |
| CGACAGTA | 0.0893 |
| CTAAACCC | 0.233 |
| GAGTCCGA | 0.286 |
| CGGCTATA | 0.367 |
| CTCTCCGC | 0.0985 |
| TCCGCGGA | 0.144 |
| CCAAGAGG | -0.138 |
| ACGGGAAT | 0.371 |
| AGACACCA | -0.13 |
| ATCGGTGG | 0.276 |
| CGCAGCAG | -0.0406 |
| GGCCGATA | 0.266 |
| GTCCACAC | 0.162 |
| AGCCGCCT | 0.0174 |

| Sequence | PBM E-score |
| --- | --- |
| AGCGGTAA | 0.34 |
| AATTGATG | 0.0383 |
| GGAATAAC | 0.177 |
| AGGGGCGA | -0.0945 |
| ATACCGCG | 0.33 |
| CCAACCTC | -0.111 |
| TATTTACA | -0.157 |
| GGCCGGCC | 0.15 |
| AAGACCTT | -0.073 |
| AATGGTTC | 0.00524 |
| TACCGACA | 0.356 |
| CCCAGTAA | -0.198 |
| ATACCGTG | 0.249 |
| ATAACCCA | -0.157 |
| ACCCTGAC | -0.0664 |
| CGCAAGGA | -0.0543 |
| CGTAGTAC | 0.0304 |
| GATGAGAC | -0.136 |
| ACGACGCG | -0.0646 |
| AATCCCCC | 0.127 |
| CGGGGTTC | 0.388 |
| GAAGTTCA | -0.189 |
